From PubChem BioAssay AID1347426 (Functional Genomics Laboratory (NCATS/FGL), 2020)
The whole screen tested about 31,000 sequences, of which about 1,400 (4.5%) were called active. Only a selection was taken, and actives are over-represented in it overall. Unmarked numbers belong to inactive results.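 How the source made its calls: active means median seed-adjusted z-score above 1 or below -1; inactive means the rest.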

Experiment: Novel Modifiers of Survival Motor Neuron (SMN) Protein: Gene Identification via Genome-wide siRNA Screen;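 further: luminescence tracks full-length SMN protein made from the SMN2 reporter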
Conditions: HEK293T SMN2-luciferase reporter, siRNA knockdown, 72 h; actives lie on both sides
Summary of the method: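 HEK293T cells stably expressing an SMN2 splicing/cDNA-luciferase reporter were reverse-transfected with a druggable-genome siRNA library and read by luminescence at 72 hours; hits defined by MAD score above 1.0 or below -1.0.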

Row | Sequence | median seed-adjusted z-score
1 | CCGUCAAGGUGUAUUUUGATT against PPIB | 0.038
2 | GGACUUGGAUUCGAGGAUATT against COL15A1 | 0.161
3 | GCGAUGAAAUUGUCGUGUATT against MAP3K9 | -0.498
4 | CUAUCACCGGAUUAACGAATT against ACOX1 | -0.897
5 | AGGUCAACACGGAGCUCAATT against CHRM1 | 1.1 (active)
6 | GCUCCAAAUUGGUUGUAUUTT against PRKAG1 | 0.431
7 | AAUCAGAUUCUCAACCUAATT against KRT10 | 0.493
8 | CAACGAAGAGGGCAUGUUUTT against MEOX2 | 1.36 (active)
9 | GAAAUGACAUUAGCUGAUUTT against CLIC4 | -0.498
10 | GAACUAAGCACUACUCUAATT against DRP2 | -0.0555
11 | GAAUGGUGUGGAUCUCCUATT against ARPC5 | -0.479
12 | GCAAUUAACAAUUAUCGAUTT against RNASE3 | 0.588
13 | AAGUUAGUCCUAAAGUGUATT against UCHL1 | -0.421
14 | GGGUCCUGUUCAUAAAGGATT against KCTD10 | -0.506
15 | GGAGAUUCCAUAAGACAAUTT against ZNF114 | -0.303
16 | CACUUUUUAUAUUUACGUATT against TSPAN4 | 0.417
17 | GGAUUAUUCAUUAUUACAUTT against NDUFB6 | -0.357
18 | CAGCUGCUAUCAGAACGGATT against APBA2 | 1.66 (active)
19 | GGAGUUUGCGUUUGAGGUATT against PLCD1 | -0.0473
20 | GAACCACUAUGAUCAUUGATT against DPYSL2 | -0.569
21 | ACCUGAGUGUGAACCUCUATT against GDPD5 | -0.0618
22 | AAAAGAGACUGAUCAUCCATT against NR2F6 | -0.681

Row | Sequence | median seed-adjusted z-score
23 | GGAACUUUUUCGUCGGUAUTT against RNGTT | -1.55 (active)
24 | AGAUUGUCCUCAACUUCAATT against NRP2 | 0.477
25 | CGGAGACCGUACGAAAGUATT against A2M | -1.96 (active)
26 | GCCUCGUUCUGAAGACGAUTT against LIPC | 0.244
27 | CCCUUAAACUCGAACCCAATT against HLX | 0.379
28 | GCUUCUCACGAGAUUGAAATT against SCARA3 | -0.05
29 | GCUUAUAUGGUGUACAUUUTT against ELOVL6 | 0.742
30 | AACUCUUCAGGUGAAGAUATT against SLC8A2 | 0
31 | GUAAUACGAGGAAAUAGUATT against SNRPG | -3.09 (active)
32 | GGAUCUGGUUCAACUUGGATT against FUT3 | 0.11
33 | GCAACUUCAUUUCUCAUCUTT against CA6 | 0.349
34 | GAAAUUCCACUGUAUCUAATT against COX7A2 | -0.0808
35 | AGAAGGACGUGUCCAAGGATT against FOXC2 | -0.792
36 | CACCUACGAUAGCUACUAUTT against NKTR | -1.1 (active)
37 | CGAUAUGAUUGGCCAGAGATT against GIPC3 | -0.27
38 | CAAGUUCUCUUAUCCACCATT against PPP1R15A | 0.539
39 | AGAGCGGUCUGACAGUGGATT against NUDT1 | -0.175
40 | GGGUAAUUGGAACAUGUUUTT against RCN3 | -2.44 (active)
41 | ACCCUGCUAUACUCCCUAUTT against MAPKAPK3 | -0.506
42 | GACCAAAAGUGGAACUCCATT against PTPN23 | -0.0473
43 | GGAGUUCGCAAAAUCGUCATT against NRK | 0.0687
44 | CCGCUUCACAGGUAGUUAATT against NUP93 | 1.01 (active)

Row | Sequence | median seed-adjusted z-score
45 | CAGUAAGAAGGGUUCAAUATT against BTK | -0.0648
46 | GCCUCAUGUAAAACCCUAUTT against MYLK | 0.0226
47 | CAAAGAGAUUUGUACAGAUTT against ZNF140 | 0.587
48 | AGAAGUCUGUUGCUAUGCATT against GNB5 | -0.535
49 | GAGAAGUCGAGGCUCUUUATT against WNT6 | 0.027
50 | GCAUGUUGGUUCACUAUGATT against TPST1 | -0.00547
51 | CAGUACUACGUGAAACUGATT against BAT1 | -1.49 (active)
52 | CCAAGACUCCAACCAUUUUTT against IKZF4 | -0.426
53 | GACCCUCGAUUACUAUUCATT against OMA1 | 0
54 | GGCCCUUCAUCGAUAGCUATT against APEX2 | -0.347
55 | GGAUGUGCACUCUCAUUGATT against COPA | -0.807
56 | UAAUCAAUCUGGAAUGUUUTT against BMP8B | 0
57 | GAUCGCUACUUACAGGAUATT against CYP51A1 | -0.242
58 | ACAAGUUCUUGGAGCCUUATT against ATP1B2 | -0.185
59 | CCAGUGGAGUGGUAUCUAUTT against RBBP5 | 0.169
60 | CAACCACCAUCUGACCUUUTT against MMP15 | -0.0489
61 | GCAUGAACUGAAACCCAAUTT against SMURF1 | -1.4 (active)
62 | GCAUCAACUUUGUGCAUGATT against PLTP | 1.09 (active)
63 | CGUCCAUGUUUAUCUACAATT against ENTPD2 | 0.0319
64 | GGAAGAAACGGAGACUCAATT against DPF1 | 0.144
65 | UCCCGGGAAUUAAAACUUATT against EPHA6 | 0.0445
66 | AGUUCAUCGAUGACAUGGATT against COL6A2 | 0.0119

Row | Sequence | median seed-adjusted z-score
67 | GGAAUUGUGGUGUUAGUAATT against POLN | -0.129
68 | GUUAUUCCCUGUUCUCGAATT against ALDH5A1 | 0.339
69 | GCCUCAGUGUUAUUCGAUATT against MAP1B | 0.139
70 | GAACAUUGUUUGUAAGGCUTT against SUOX | -0.0649
71 | GGACAGUCUUCUGUAUGCATT against RBM39 | -1.82 (active)
72 | CCAAGUAUCUGGUGGUGAATT against NDUFV1 | -0.653
73 | GCAGACCACCUGAAUAUGATT against TRO | 2.04 (active)
74 | CAGAGGUUGUGACACGAAATT against PAK1 | -0.168
75 | CGAGUUAGCAAGUUCAGCATT against CTRL | 0.0758
76 | GCUAGAACGGGAACGAAGATT against NEK10 | -0.0464
77 | AAGUCUCAUUCGUGGUUGATT against ST6GALNAC6 | 0.367
78 | CCUCGACCCUGUUUCUUAUTT against ARL4D | -0.523
79 | GGCAUUAUGUGAAGGCGAATT against SMC5 | 0.0666
80 | GGAUUUUUGAUUUUCCGAATT against TUBAL3 | 1.05 (active)
81 | CCCUUUUACUAUUCAGCGATT against PPP4R2 | 0.211
82 | UGGAGUAUCCUAUCAUGUATT against MGST3 | -0.0509
83 | GCAUCCCUACGGUUGUUGATT against EIF2B4 | 0
84 | CCUUAUCGAUAUUAUGAGATT against CPEB2 | -0.00928
85 | GCCCAUUAAUAUUAUAGGUTT against LAP3 | 0.0175
86 | CAGCAGUACCGACAGAAGATT against ATAD3B | -0.624
87 | CAACUACACUGUCAACUACTT against DTX2 | 0.0597
88 | GAUCCGCACGGACUGCUUUTT against ACVRL1 | -0.361

Row | Sequence | median seed-adjusted z-score
89 | GGAACAGCGCAGUACGUUUTT against PDPK1 | 0.0807
90 | GAAUCAAUAUAAUCUAGCATT against UBE2Q2 | 0.146
91 | GCUGACCGCUGGGUGAUAATT against TMPRSS6 | 1.29 (active)
92 | GCUUUCUAUCGAUCCUCAATT against ZNF681 | 0.271
93 | GAAUCGGCGAUGUACUAGATT against NT5C3 | -0.456
94 | CACUGACUCGGAAACUGCATT against IGF2BP3 | -0.636
95 | ACUAGCCUGUGGAGCAAGATT against HBE1 | -0.425
96 | GGUGAUUCAAGAUGCCCAATT against PXMP2 | -0.444
97 | CAGUCACUGCACUACAGAATT against ATF7 | 0.903
98 | CCACAGUUCCUGUCAUGUUTT against ACMSD | 0
99 | CCAUCGAUGAUGACUGUAATT against ETFB | 0.0669
100 | GGAUGACAUGUCUAGCAUUTT against NXF1 | -4.46 (active)
101 | CCCUAAAGUUAAUCACCCATT against NUCB2 | 0.45
102 | CAGUGACCCGGAUCCUCUATT against RHCG | 0.375
103 | GCUAAUCCAUUUGAUGACATT against PYGO1 | -1.23 (active)
104 | GGAAUACCAUGAGCUGUUATT against OSBP | 0.256
105 | GCACUGGACCAAUACAAGUTT against GPR84 | 0.285
106 | GCAUAUACCAUCGCUGUAATT against SUPT16H | 1.2 (active)
107 | GCUAGACACCGGACCAAAATT against MMP28 | 0.862
108 | CAAUCGAACGUAAACAACATT against ADD3 | 0.0741
